An excerpt weighted towards active compounds, which were near 15% of everything screened.
Gal4-VP16 FLuc – inhibits Gal4-VP16 luciferase reporter, ROR gamma counter-screen; Drosophila S2 Gal4-VP16 UAS-luciferase, luminescence, 20 h; Potency, µM (highest dose often 53.6 µM), for inactives: at the top dose activity, negative = inhibition, usual class: inhibitors; 310,000 tested, 3.5% active; AID 2546;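 further: Gal4-VP16 expression switched on by copper sulfate through the metallothionein promoter; nearly all actives have a fitted effect of over 50% in size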
RORgamma inh – ROR gamma (mouse) transcription inhibition | AID 2551 | 310,000 tested, 5.4% active | P51450 | Drosophila S2 Gal4-RORgamma UAS-luciferase reporter, 20 h | Potency, µM (series often up to 53.6 µM), for inactives: top-dose activity change, negative = inhibition, hits mostly inhibitors; further: nearly all actives have a fitted effect of over 60% in size
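A Gal4/UAS one-hybrid system in insect cells: metallothionein-promoter Gal4–ROR gamma fusion plus Photinus luciferase reporter. Copper sulfate 700 uM final, 20 hr ambient incubation, luminescent detection after 10 min with reagent.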
TDP1 cell noCPT – qHTS for Inhibitors of human tyrosyl-DNA phosphodiesterase 1 (TDP1): qHTS in cells in absence of CPT; DT40 Tdp1-/- hTDP1 cells, no CPT, ATP luminescence, 48 h; Potency, µM (titrated, usually from 46.2 µM), without a hit: top-dose activity change, negative = growth inhibition, most hits filed as inhibitors; 420,000 tested, 15% active; further: nearly all actives have a fitted effect of over 55% in size
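Cells were dispensed at 400 per well, compounds added by pin tool, plates incubated ≥48 hr at 37 °C, then CellTiter-Glo added for 30 min at room temperature before luminescence reading. Line: DT40 Tdp1-/- complemented with hTDP1; camptothecin omitted.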
ALOX12 inh – blocks human arachidonate 12S-lipoxygenase; purified 12hLO, xylenol orange hydroperoxide absorbance; Potency, µM (highest dose often 108 µM), inactives show at the highest dose activity change, negative = inhibition, usual class: inhibitors; 580,000 tested, 1.1% active; AID 1671190
Target sequence (P18054 whole entry, looked up): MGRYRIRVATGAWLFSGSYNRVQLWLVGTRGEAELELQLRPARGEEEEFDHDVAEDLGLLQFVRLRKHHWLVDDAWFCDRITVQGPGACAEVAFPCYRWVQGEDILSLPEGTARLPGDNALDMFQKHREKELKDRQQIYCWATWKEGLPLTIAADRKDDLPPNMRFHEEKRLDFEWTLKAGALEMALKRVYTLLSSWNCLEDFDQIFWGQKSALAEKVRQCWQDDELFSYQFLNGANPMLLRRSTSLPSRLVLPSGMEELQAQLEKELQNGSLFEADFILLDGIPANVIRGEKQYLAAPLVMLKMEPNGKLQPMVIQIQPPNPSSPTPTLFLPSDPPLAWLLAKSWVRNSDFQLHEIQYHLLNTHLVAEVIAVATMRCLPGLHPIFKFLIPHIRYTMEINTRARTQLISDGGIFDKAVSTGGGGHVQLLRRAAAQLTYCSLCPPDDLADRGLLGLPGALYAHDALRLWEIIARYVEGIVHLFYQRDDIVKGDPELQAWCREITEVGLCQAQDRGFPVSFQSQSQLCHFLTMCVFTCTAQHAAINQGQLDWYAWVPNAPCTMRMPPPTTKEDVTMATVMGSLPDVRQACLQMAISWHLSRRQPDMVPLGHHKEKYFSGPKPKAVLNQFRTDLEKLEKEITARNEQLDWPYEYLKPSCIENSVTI
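Purified human 12hLO at 150 nM in 25 mM Hepes, 0.01% Triton X-100, pH 7.0, preincubated 15 min at room temperature with compound. Reaction started with 40 uM arachidonic acid, 30 min at room temperature. Hydroperoxide measured by Fe-xylenol orange, 573/405 nm absorbance ratio.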
TDP1 cell CPT – growth inhibition of DT40 Tdp1-/-;hTDP1 cells with camptothecin (screen for TDP1 inhibitors); chicken DT40 Tdp1-/-;hTDP1 cells + 20 nM CPT, ATP luminescence, 48 h; Potency, µM (titrated, usually from 46.2 µM), inactives show top-dose activity change, negative = growth inhibition, usual class: inhibitors; 420,000 tested, 12% active; further: nearly all actives have a fitted effect of over 55% in size
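Chicken DT40 Tdp1-/- cells stably complemented with human TDP1 were seeded at 400 cells/well in medium containing 20 nM camptothecin, exposed to pin-transferred compounds, and grown at 37 °C for at least 48 hr. Viability was read as ATP luminescence.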
ELG1 DNA repair – ELG1-dependent DNA repair inhibition | HEK293T ELG1-luciferase reporter, luminescence, 16 h; DNA damage induced by 5-fluorouridine | Potency, µM (titrated, usually from 46.1 µM), inactives show at the highest dose activity change, negative = inhibition, actives largely listed as inhibitors | 330,000 tested, 2.3% active; further: nearly all actives have a fitted effect of over 55% in size
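Overnight (16 hr) co-exposure of 2,000 cells/well to 5-fluorouridine and compound at 37 °C preceded detection. Luciferase was quantified via ONE-Glo luminescence; loss of signal denotes inhibition.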
Active calls of the source: *; ? = inconclusive; / = no result given; ! = not active in a repeat; [ ] = remark or other dose. The call rests on the fitted dose curve; in most records, active means well fitted curve in the direction sought with a large enough effect; inconclusive means small, poorly fitted or top-dose-only effect, or another doubt; inactive means no such curve, though single readings can be large; an effect the other way counts as inactive or inconclusive. On the % scale 0 is the no-effect control and ±100 the full control effect; potency means the concentration at half of the fitted maximal effect.

SMILES	Gal4-VP16 FLuc	RORgamma inh	TDP1 cell noCPT	ALOX12 inh	TDP1 cell CPT	ELG1 DNA repair
COc1ccc(Nc2nc(NCc3ccco3)nc(N/N=C/c3ccccc3F)n2)cc1	-18%	-24%	16µM*	-11%	18µM*	?
CN(Cc1ccccc1)C(=O)c1cccc(NC(=O)C2CCCN(C(=O)OC(C)(C)C)C2)c1 (configuration not stated)	/	/	16µM*	0%	18µM*	26µM*
CC1(Cc2ccccc2C#N)C(=O)Nc2ccc(OC(F)(F)F)cc21 (configuration not stated)	/	/	-28%	-54%	-29%	/
Cc1ccc(CNCCCSc2nc(C)cc(C)n2)cc1	2µM*	?	?	13%	?	-18%
CCC(=O)Nc1ccc2c(c1)nc(CN1CCN(C(C)=O)CC1)n2C	8%	3%	-28%	?	-6%	14%
O=S(=O)(c1ccccc1)N1CCN(c2nc(-c3cccs3)nc3ccccc23)CC1	?	-1%	?	2%	13µM*	?
CC1(C(=O)NS(=O)(=O)C2CC2)CCCN(C(=O)c2cccc(OC(F)(F)F)c2)C1 (configuration not stated)	/	/	3.7µM*	-3%	?	/
CC(C)(C)NC(=O)c1ccc(Sc2ccccc2)c([N+](=O)[O-])c1	-5%	25%	8.2µM*	3%	?	-8%
FC(F)(F)c1ccc(/C=N/NC(=S)NC2CCCCC2)cc1	4.5µM*	0.63µM*	5.8µM*	-9%	?	-19%
Cc1ccccc1NC(=S)N(Cc1cccs1)C1CCCC1	?	?	?	-3%	-27%	7%
O=C(O)c1ccccc1Nc1ccccc1C(=O)O	-2%	7%	-8%	-11%	-7%	-2%
FC(F)(F)c1cc(-c2ccccc2)nc(SCc2ccncc2)n1	/	/	/	-2%	/	/
CN(C)C[C@@H]1CN(Cc2ccccc2)C[C@H]1NC(=O)CCn1cccn1	/	/	/	12%	/	/
Cc1cc(=O)n2[nH]c(-c3ccccc3)cc2n1	5%	-7%	-12%	0%[57.4 µM]	-25%	/
CSc1ccc(-c2nc(CSCC(=O)NCc3cccs3)c(C)o2)cc1	/	/	/	-5%	/	/
COCCN1CCN(c2c(C)c(C)nc3cc(-c4cccc(OC)c4)nn23)CC1	/	/	?	5%	?	/
CCNC(=O)c1ccc2nc(CCc3ccccc3)oc2c1	/	/	-19%	-6%	-23%	/
Nc1ccccc1OCC1CCCO1 (configuration not stated)	/	/	/	9%	/	/
COc1cc(O)c(C(CCN2CCCC2)c2ccc(N(C)C)cc2)c(OC)c1 (configuration not stated)	?	-12%	21µM*	0%	15µM*	8%
CCN(Cc1ccccc1)C(=O)C1CCCN(C(=O)c2cccnc2)CCC(=O)NCC1 (configuration not stated)	/	/	/	43%	/	/
Cc1nn(CC(=O)N[C@H](C)c2ccccc2)c(=O)n1-c1ccc2c(c1)OCO2	/	/	/	-3%	/	/
COc1ccc(CCNC(=S)NCc2cccs2)cc1OC	0%	?	?	-19%	?	0%
COC(=O)c1cc2sccc2n1CC(=O)Nc1cc(Cl)ccc1OC	/	/	10µM*	-23%	12µM*	/
Cc1ccc2nc(N(CCN3CCOCC3)C(=O)CCS(=O)(=O)c3ccccc3)sc2c1	/	/	12µM*	?	12µM*	?
CC(C)(C)c1ccc(OCC(O)CSc2ncn[nH]2)cc1 (configuration not stated)	5.6µM*	10µM*	-25%	9%	-29%	?
CCOC(=O)c1c(C)n(C)c2c(C)cc(O)c(OC(=O)CC)c12	0%	-4%	?	53%	7.3µM*	1%
Cc1ccc(OCc2nnc(SCc3nc4ccccc4[nH]3)n2Cc2ccco2)cc1	?	?	18µM*	0%	15µM*	9.2µM*
CCCc1nnc(NC(=O)c2cc(-c3ccc(OC)cc3)on2)s1	/	/	/	4%	/	/
